The supplement of paper PMC6555819

Columns and labels:
Assay in all cases: PBM binding z-score (relative to random genomic background probes); higher = stronger binding; sequences stand for … in GC…GCGATTGACAGCGTAGAATGAAGG
[1] = tested on: FXR:RXRa (NR concentration 270 nM, RXRa partner concentration 90 nM)
Procedure, shortened: (§1)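 Antibodies against each partner of ligand-free nuclear receptor dimers (one per run) detected binding on custom Agilent 4×180K protein-binding microarrays after 1 h incubation. The double-stranded probes had 34-nt variable regions carrying direct-repeat seeds, single-nucleotide variants, half-site ablations and random human genomic background sequences. Binding z-scores, from regression-normalized fluorescence, use the random background probes as reference.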

[2] = tested on: LXRa:RXRa (NR concentration 270 nM, RXRa partner concentration 90 nM)
Procedure, shortened: as §1

[3] = tested on: LXRa homodimer (NR concentration 270 nM)
Procedure, shortened: as §1

[4] = tested on: LXRb:RXRa (NR concentration 270 nM, RXRa partner concentration 90 nM)
Procedure, shortened: as §1

[5] = tested on: LXRb homodimer (NR concentration 270 nM)
Procedure, shortened: as §1

[6] = tested on: PPARa:RXRa (NR concentration 270 nM, RXRa partner concentration 90 nM)
Procedure, shortened: as §1

[7] = tested on: PPARg:RXRa (NR concentration 180 nM, RXRa partner concentration 90 nM)
Procedure, shortened: as §1

[8] = tested on: PPARg:RXRa 270nM:90nM, anti-RXR (NR concentration 270 nM, RXRa partner concentration 90 nM)
Procedure, shortened: as §1

[9] = tested on: PPARg:RXRa 30nM:10nM, anti-RXR (NR concentration 30 nM, RXRa partner concentration 10 nM)
Procedure, shortened: as §1

[10] = tested on: PPARg:RXRa 90nM:30nM, anti-RXR (NR concentration 90 nM, RXRa partner concentration 30 nM)
Procedure, shortened: as §1

[11] = tested on: PPARg:RXRa DBDmut IVT, anti-RXR (DBD mutation: RXRa K156A/R161A, NR concentration 270 nM, RXRa partner concentration 90 nM)
Procedure, shortened: as §1

[12] = tested on: PPARg:RXRa IVT, anti-PPARg (NR concentration 270 nM, RXRa partner concentration 90 nM)
Procedure, shortened: as §1

[13] = tested on: PPARg DBDmut:RXRa IVT, anti-PPARg (DBD mutation: PPARg1 K132A/R137A, NR concentration 270 nM, RXRa partner concentration 90 nM)
Procedure, shortened: as §1

[14] = tested on: PPARg DBDmut IVT, anti-PPARg (DBD mutation: PPARg1 K132A/R137A, NR concentration 270 nM)
Procedure, shortened: as §1

[15] = tested on: PPARg homodimer (NR concentration 180 nM)
Procedure, shortened: as §1

[16] = tested on: PXR:RXRa (NR concentration 270 nM, RXRa partner concentration 90 nM)
Procedure, shortened: as §1

[17] = tested on: PXR homodimer (NR concentration 270 nM)
Procedure, shortened: as §1

[18] = tested on: RARa:RXR (NR concentration 270 nM, RXRa partner concentration 90 nM)
Procedure, shortened: as §1

[19] = tested on: RARa homodimer (NR concentration 270 nM)
Procedure, shortened: as §1

[20] = tested on: RARb:RXRa (NR concentration 270 nM, RXRa partner concentration 90 nM)
Procedure, shortened: as §1

Sequence	PBM binding z-score [1]	PBM binding z-score [2]	PBM binding z-score [3]	PBM binding z-score [4]	PBM binding z-score [5]	PBM binding z-score [6]	PBM binding z-score [7]	PBM binding z-score [8]	PBM binding z-score [9]	PBM binding z-score [10]	PBM binding z-score [11]	PBM binding z-score [12]	PBM binding z-score [13]	PBM binding z-score [14]	PBM binding z-score [15]	PBM binding z-score [16]	PBM binding z-score [17]	PBM binding z-score [18]	PBM binding z-score [19]	PBM binding z-score [20]
CCTCGGAGGACAACACGAGGTCAGAGCTGCCAGA	1.62	2.84	2.76	1.58	-0.589	2.22	0.596	0.153	-0.655	-0.293	0.265	0.387	-0.876	-1.22	1.79	3.06	0.779	3.03	0.807	2.96
ATATGTAGGTTACATCCGGGTCATTCCGGCTATG	1.93	4.16	1.81	2.68	0.955	4.37	5.96	5.25	2.7	4.37	7.45	7.39	4.71	3.42	2.43	3.36	1.56	3.56	0.832	2.14
CGTCCAAGGTCATAGGTGGTCAGTGAAGACAGAT	7.11	5.63	1.51	4	0.409	5.57	5.44	5.25	2.42	4.36	2.96	3.73	0.259	-0.648	2.54	4.5	1.58	5	1.26	4.89
ATCGAAAGGTCGTGAGGTCAGTATACAGAAAGGC	6.58	5.12	1.48	4.57	1.04	5.7	5.27	5.25	2.05	3.65	0.335	2.89	1.16	0.766	3.48	5.08	0.97	5.65	1.02	5.02
CAAACTAGGTCGAGGTCAAAGTCGGTTTGTGCCA	5.44	5.1	3.63	4.38	1.07	5.46	7.22	6.53	3.54	5.58	6.55	6.77	0.51	0.375	1.85	5.34	2.29	4.71	0.547	4.28
AGAACGACGGCAATGAGTTGATAGCACGGGTGGC	-0.823	-0.86	-0.973	-1.01	-0.907	-0.728	0.71	-0.672	-0.309	-0.536	-0.438	-0.402	-0.484	-0.862	-0.865	-0.631	-0.242	-0.819	-0.419	-0.448
